Results filed as inconclusive are left out. Entries that show only a call come without a potency. Unmarked numbers belong to inactive results. Calls of active or inactive are those of the source. Calls follow the shape of the dose curve; as a rule, active = well fitted inhibition curve with a large enough effect; inconclusive = small, poorly fitted or top-dose-only effect; inactive = flat fitted curve, though single readings scatter.
Potency is read from the fitted curve at half-maximal effect.

The test system of this assay is CP203. In words: qHTS profiling for inhibitors of Plasmodium falciparum proliferation (AID 504749). Also: nearly all actives have a fitted effect of over 60% in size. The following applies: P. falciparum in erythrocytes, SYBR Green DNA, 72 h; series mostly up to 28.7 µM. From the text: NIH National Institute of Allergy and Infectious Diseases [NIAID] NIH Chemical Genomics Center [NCGC] MLPCN Grant: None Assay Provider: Xinzhuan Su, NIAID NCGC Assay Overview: Plasmodium falciparum is a virulent malarial parasite that kills 1-2 million people worldwide each year. Transmitted by mosquitoes, the sporozoite form of the parasite enters the blood stream to infect hepatocytes, where they become merozoites that infect red blood cells (erythrocytes). Within erythrocytes, merozoites begin a […] cycle of growth and division, after which the parasite is released to infect new red blood cells. Gametocytes, which form within erythrocytes as well, circulate in the bloodstream and are ingested by the mosquito, thereby completing the life cycle. To profile malarial isolates for differential chemical responses and to identify inhibitors of malarial growth, an assay that measures P. falciparum growth and replication within erythrocytes was employed. This assay uses a DNA binding fluorescent dye (SYBR Green) to detect parasite DNA following cell lysis. Because mature erythrocytes lack DNA, only Plasmodium-derived DNA is detected.
NCGC Assay Protocol Summary: The SYBR Green viability assay was adapted from a method described previously (Plouffe et al., 2008). For screening 3 ul culture medium was dispensed into 1536 well black clear bottom plates (Aurora Biotechnologies) using a Multidrop Combi (Thermo Fisher Scientific Inc.), 23 nL compounds in DMSO were added by a pin tool (Kalypsys), and 5 ul of erythrocytes infected with P. falciparum (0.3% parasitemia, 2.5% hematocrit final concentration) were added. The plates were incubated at 37 C in a humidified incubator in 5% CO2 for 72 h, and 2 ul lysis buffer (20 mM Tris HCl, 10 mM EDTA, 0.16% saponin, 1.6% triton X, 10X SYBR Green I supplied as 10,000X […] by Invitrogen) was added to each well. The plates were mixed for 25 sec with gentle shaking and incubated overnight at room temperature in the dark. The following morning, fluorescence intensity at 485(14) nm excitation and 535(25) nm emission wavelengths was measured on an EnVision (Perkin Elmer) plate reader. Plate reads were normalized relative to the control inhibitor (0.29 uM artemisinin) and vehicle (DMSO) wells present on each plate and then corrected by an algorithm using vehicle-only control plates at the beginning and end of the compound plate stack.
In general terms: qHTS replaces the single test concentration by a dilution series.
For the molecule `O=C1Nc2ccc(Cl)cc2C(c2ccccc2Cl)=NC1O` (stereo not given), the Potency result is “inactive”. On the same count and under the same terms, for `COP(=S)(OC)SCN1C(=O)c2ccccc2C1=O` the value was “inactive”; for `O=P1(N(CCCl)CCCl)NCCCO1` (stereo not given), “inactive”; for `Cc1ncsc1CCCl`, “inactive”. For `CCC1(CC)C(=O)C=CNC1=O`, the Potency result was “inactive”.

Consider `O=C1OC(c2ccc(O)c(S(=O)(=O)O)c2)(c2ccc(O)c(S(=O)(=O)O)c2)c2c(Br)c(Br)c(Br)c(Br)c21`, for which the Potency entry was “inactive”.

Turning to `O=C1CN=C(c2ccccc2)c2cc([N+](=O)[O-])ccc2N1`, the Potency result was “inactive”. Same read-out and setting: the same measure for `c1ccc2c(c1)sc1ccccc12`: “inactive”; for `NC(=O)CS(=O)C(c1ccccc1)c1ccccc1` (stereo not given): “inactive”; for `CCC1(c2ccccc2)C(=O)N(COC)C(=O)N(COC)C1=O`: “inactive”.

For the molecule `NNc1ccccc1`, the Potency entry was “inactive”. On the same count and under the same terms, the same measure for `C[C@]12CCC(=O)C=C1CC[C@@H]1[C@@H]2CC[C@]2(C)C(=O)CC[C@@H]12`: “inactive”; for `CN1C[C@H](C(=O)N[C@]2(C)O[C@@]3(O)[C@@H]4CCCN4C(=O)[C@H](Cc4ccccc4)N3C2=O)C=C2c3cccc4[nH]cc(c34)C[C@H]21`: 4.26 µM (active); for `Nc1ccccc1C(=O)O`: “inactive”. On the same count and under the same terms, for `CN1C(=O)CC(=O)N(c2ccccc2)c2cc(Cl)ccc21` the value was “inactive”; for `O=c1oc2ccccc2c(O)c1Cc1c(O)c2ccccc2oc1=O`, “inactive”; for `C[C@]12CC[C@@H]3c4ccc(OC(=O)N(CCCl)CCCl)cc4CC[C@H]3[C@@H]1CC[C@@H]2O`, “inactive”. As to `O=C1c2ccccc2C(=O)c2ccccc21`, the Potency entry was “inactive”.

For `COC1CC(=C(c2cccs2)c2cccs2)C[N+](C)(C)C1` (stereo not given), the Potency was 12 µM (active). The same measure, in the same setting: the same measure for `CC(C)=CC1C(C(=O)OCN2C(=O)C3=C(CCCC3)C2=O)C1(C)C` (stereo not given): “inactive”. As to `Nc1ccc([As](=O)(O)O)cc1`, the Potency result was “inactive”. Same read-out and setting: the same measure for `CN1C(=O)NC(=O)C(C)(C2=CCCCC2)C1=O` (stereo not given): “inactive”; for `Cc1nnc2n1-c1ccc(Cl)cc1C(c1ccccc1)=NC2`: “inactive”; for `CCCC(C)(COC(N)=O)COC(N)=O`: “inactive”. Consider `COc1ccc2c(c1OC)C(=O)O[C@H]2[C@@H]1c2cc3c(cc2CCN1C)OCO3`, for which the Potency result was “inactive”. The same measure, in the same setting: for `Clc1ccc2c(c1)C(c1ccccc1)=NCc1nncn1-2` the value was “inactive”; for `CNC(C)(C)Cc1ccccc1`, “inactive”.

With `CCCCCCC(=O)CCCCCC/C=C/C[C@@H](O)[C@H](O)[C@@](N)(CO)C(=O)O`, the Potency result is “inactive”. On the same count and under the same terms, for `O=C(O)CCCc1ccc(N(CCCl)CCCl)cc1` the value was “inactive”; for `CN1C(=O)COc2c(C(=O)NC3CN4CCC3CC4)cc(Cl)cc21` (stereo not given), “inactive”. Same read-out and setting: the same measure for `Nc1nc(N)nc(NC2CC2)n1`: “inactive”; for `CN1C(=O)CCS(=O)(=O)C1c1ccc(Cl)cc1` (stereo not given): “inactive”; for `Oc1ccc(Cl)cc1`: “inactive”. Regarding `CCCCC/C=C\C/C=C\C/C=C\C/C=C\CCCC(=O)NCC(=O)O`, the activity, negative = inhibition was 6.81% [at 2.67 µM]. For the molecule `O=c1[nH]oc2c1CCNC2`, the Potency result is “inactive”. Still for that read-out and setting: the same measure for `C=CCN1C[C@H](C)N([C@H](c2ccc(C(=O)N(CC)CC)cc2)c2cccc(OC)c2)C[C@H]1C`: “inactive”.

With `CCCCCCCCCC(=O)O[C@H]1CC[C@H]2[C@@H]3CCC4=CC(=O)CC[C@@H]4[C@H]3CC[C@]12C`, the Potency entry was “inactive”. As to `CC(C)NC(C)C`, the Potency entry was “inactive”. On the same count and under the same terms, the same measure for `CN1CCC(O)(c2ccc(F)cc2)C(C(=O)c2ccc(F)cc2)C1` (stereo not given): “inactive”; for `CCC(C)(C)c1ccc(O)cc1`: “inactive”.

The values are drawn from PubChem BioAssay (NCATS).
